This passage reports growth results from PubChem BioAssay (NCI).

This is part of a sample that, as a whole, favours compounds with a hit. Of some 83,000 tested, about 20% had one in any assay.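 How to read the values: 0–100, growth inhibition (40 = 60% inhibited); 0, no net growth; -100 to 0, cell death (-40 = 40% of starting cells died; -100 = all dead).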 The source made the active and inactive calls. Rule for the calls: active = growth percent below 10; inactive = the rest.

One test concerns SN12C renal. As to the kind of experiment: NCI-60 one-dose screen, 48 h (100 = growth as untreated, 0 = no growth, -100 = all killed). As to conditions: 10 µM unless noted.
`Oc1cccc2ccc(-c3nnc(SCc4ccc(O)c5ncccc45)o3)nc12`: the growth is 7.07% (active).

`COC(=O)c1[nH]nc2c1C1(C(=O)N(C)c3ccccc31)C(C#N)=C(N)O2` (stereo not given): the growth was 97.9% (inactive).

Take `Cc1ccc2sc3c(c2c1)OC(N)=C(C#N)C3c1ccc(Cl)cc1` (stereo not given): the growth is 93.3% (inactive).

In the case of `CC1=NC2=NN3C(=NN2C(c2ccccc2)=C1)N=NC(c1ccc(Br)cc1)=C3c1ccc(Br)cc1`, the growth was 101% (inactive).

Turning to `Cn1ccnc1C(=O)/C=C/c1ccc(NC(=O)c2c(F)c(F)c(F)c(F)c2F)cc1`, the growth was 101% (inactive).

With `COc1ccc(/C=C/C(=O)c2cc(S(N)(=O)=O)c(OC)cc2OC)cc1`, the growth is 61.1% (inactive).

For the compound `N#Cc1cccc(CN2CCC3=C(C2)C(=O)N(Cc2ccc(Cl)cc2)C2=NCCCN23)c1`, the growth was 22.1% (inactive).

Take `COc1ccc(CCN2C(=O)CSC2=S)cc1`: the growth is 88.8% (inactive).

For `CC(=O)N1C(=S)NC(=O)C1CC(C)C` (stereo not given), the growth was 101% (inactive).

For `Cc1ccc2sc3c(c2c1)OC(N)=C(C#N)C3c1cccc(F)c1` (stereo not given), the growth is 10.4% (inactive).

Consider `COc1cc(-c2nc(SC(C)C)n(C(C)C)c(=O)c2C#N)ccc1OCc1ccccc1`, for which the growth is 16.2% (inactive).

With `NS(=O)(=O)c1ccc(-n2cc(-c3cccc(NC(=O)c4ccc(N5CCOCC5)c(C(F)(F)F)c4)c3)nn2)cc1`, the growth was 43.9% (inactive).

`O=C1/C(=C/C=C/c2ccco2)SC(=S)N1c1ccccc1`: the growth is 79.1% (inactive).

`COc1cc(OC)c(S(N)(=O)=O)cc1C(C)=O`: the growth was 97.2% (inactive).

With `CNC(=O)c1cc(Oc2ccc3nc(NC(=O)c4cc(N5CCOCC5)cc(C(F)(F)F)c4)sc3c2)ccn1`, the growth is 83.1% (inactive).

Regarding `CCCCCc1ccc(S(=O)(=O)Nc2cccc(-c3csc(NC(=O)CCCCCN4CCN(CCO)CC4)n3)c2)cc1`, the growth is 85.2% (inactive).

Turning to `CNC(=O)c1cc(Oc2ccc3nc(NC(=O)c4cccc(OC(F)(F)F)c4)sc3c2)ccn1`, the growth was 78.7% (inactive).

Regarding `Cc1cc(C)c(N2C(=O)CC(Nc3ccc(Cl)cc3Cl)C2=O)c(C)c1` (stereo not given), the growth is 98.2% (inactive).

On to `Cc1ccc(C(=O)NN2C(=O)/C(=C/C=C/c3ccco3)SC2=S)cc1`, for which the growth is 94.7% (inactive).

For `CC/C(=C/c1c(O)cccc1OC)c1ccc2c(OC)cccc2[o+]1`, the growth is 96.9% (inactive).

For `COc1cc(/C=C2\C(=O)Nc3ccccc32)ccc1OCc1ccc(F)cc1`, the growth is 100% (inactive).

On to `N/C(=N\C(N)=N\c1nc2ccccc2s1)c1ccc(C(F)(F)F)cc1`, for which the growth was 36.5% (inactive).

Consider `CN(C)CCNC(=O)c1ccc(-c2nc3ccc4[nH]ncc4c3c3c2COCC3)cc1`, for which the growth was 5.07% (active).

As for `O=C(Nc1ccc(N=Cc2c(O)[nH]c3ccccc23)cc1)Nc1nccs1`, the growth was 68% (inactive).

Regarding `O=C(Nc1nonc1-c1ccccc1)c1ccc(C(F)(F)F)cc1`, the growth was 71.7% (inactive).

With `COc1cccc(C(=O)Nc2cccc(C#Cc3cccc4[nH]nc(N)c34)c2)c1`, the growth is 71.6% (inactive).

Take `Cn1ccnc1C(=O)/C=C/c1ccc(NC(=O)c2ccc(F)cc2)cc1`: the growth is 25% (inactive).

Regarding `Nc1nc(-c2cccc([N+](=O)[O-])c2)c(N=Nc2ccccc2)s1`, the growth is 71% (inactive).

Regarding `Cc1ccc(N2C(=O)/C(=C/C=C/c3ccco3)SC2=S)cc1`, the growth is 91.4% (inactive).

In the case of `COc1cc(OC)c(S(N)(=O)=O)cc1C(=O)/C=C/c1ccc(C)cc1`, the growth is 11.4% (inactive).

As for `CN1CCC(n2cc(Nc3ncc4c(=O)n(-c5c(Cl)cccc5Cl)cc(Br)c4n3)cn2)CC1`, the growth is 20.7% (inactive).

Regarding `C#CC(=O)N(c1ccc(OC)cc1OC)C(C(=O)NCC(=O)OCC)c1cccs1` (stereo not given), the growth is 44.9% (inactive).

In the case of `COc1ccc(/C=C(/C)c2ccc3ccc(OC)cc3[o+]2)c(O)c1`, the growth is 85.5% (inactive).

As for `Cc1ccc(-c2cc3nc(C(Cl)Cl)nc(C)n3n2)cc1`, the growth was 113% (inactive).

For `Cc1ccc(-c2nnc(SCc3ccc(O)c4ncccc34)n2-c2ccccc2)cc1`, the growth is 15.1% (inactive).

Consider `CCOc1ccccc1NC1=C(Cl)C(=O)c2nc(C)ccc2C1=O`, for which the growth is -51% (active).

A further test concerns UO-31 renal. The description is as above. As to conditions: 10 µM unless noted.
For `Oc1cccc2ccc(-c3nnc(SCc4ccc(O)c5ncccc45)o3)nc12`, the growth was -6.85% (active).

`COC(=O)c1[nH]nc2c1C1(C(=O)N(C)c3ccccc31)C(C#N)=C(N)O2` (stereo not given): the growth is 79.7% (inactive).

As for `Cc1ccc2sc3c(c2c1)OC(N)=C(C#N)C3c1ccc(Cl)cc1` (stereo not given), the growth was 75.9% (inactive).

Regarding `CC1=NC2=NN3C(=NN2C(c2ccccc2)=C1)N=NC(c1ccc(Br)cc1)=C3c1ccc(Br)cc1`, the growth is 80.1% (inactive).

Take `Cn1ccnc1C(=O)/C=C/c1ccc(NC(=O)c2c(F)c(F)c(F)c(F)c2F)cc1`: the growth is 79.7% (inactive).

With `COc1ccc(/C=C/C(=O)c2cc(S(N)(=O)=O)c(OC)cc2OC)cc1`, the growth was 72.4% (inactive).

In the case of `N#Cc1cccc(CN2CCC3=C(C2)C(=O)N(Cc2ccc(Cl)cc2)C2=NCCCN23)c1`, the growth was 37.4% (inactive).

In the case of `Cc1nn(-c2ccccc2)c2ncnc(N/N=C/c3ccccc3O)c12`, the growth was -25.8% (active).

With `COc1ccc(CCN2C(=O)CSC2=S)cc1`, the growth is 92% (inactive).

In the case of `CC(=O)N1C(=S)NC(=O)C1CC(C)C` (stereo not given), the growth was 93.2% (inactive).

Consider `Cc1ccc2sc3c(c2c1)OC(N)=C(C#N)C3c1cccc(F)c1` (stereo not given), for which the growth is 25.9% (inactive).

Regarding `COc1cc(-c2nc(SC(C)C)n(C(C)C)c(=O)c2C#N)ccc1OCc1ccccc1`, the growth was 56.8% (inactive).

Turning to `C/C(=N\O)[C@H]1C[C@]23CC[C@]4(C)[C@H](CC[C@@H]5[C@@]6(C)CC/C(=N/O)C(C)(C)[C@@H]6CC[C@]54C)[C@H]2[C@H](C)C1(C)OC3`, the growth is 67% (inactive).

Regarding `NS(=O)(=O)c1ccc(-n2cc(-c3cccc(NC(=O)c4ccc(N5CCOCC5)c(C(F)(F)F)c4)c3)nn2)cc1`, the growth was 26.7% (inactive).

On to `O=C1/C(=C/C=C/c2ccco2)SC(=S)N1c1ccccc1`, for which the growth is 42.9% (inactive).

For `COc1cc(OC)c(S(N)(=O)=O)cc1C(C)=O`, the growth is 97.4% (inactive).

On to `CNC(=O)c1cc(Oc2ccc3nc(NC(=O)c4cc(N5CCOCC5)cc(C(F)(F)F)c4)sc3c2)ccn1`, for which the growth was 87.8% (inactive).

In the case of `CCCCCc1ccc(S(=O)(=O)Nc2cccc(-c3csc(NC(=O)CCCCCN4CCN(CCO)CC4)n3)c2)cc1`, the growth was 88.4% (inactive).

Turning to `CNC(=O)c1cc(Oc2ccc3nc(NC(=O)c4cccc(OC(F)(F)F)c4)sc3c2)ccn1`, the growth is 95.7% (inactive).

For the compound `Cc1cc(C)c(N2C(=O)CC(Nc3ccc(Cl)cc3Cl)C2=O)c(C)c1` (stereo not given), the growth was 85.9% (inactive).

As to `Cc1ccc(C(=O)NN2C(=O)/C(=C/C=C/c3ccco3)SC2=S)cc1`, the growth was 88.6% (inactive).

With `CC/C(=C/c1c(O)cccc1OC)c1ccc2c(OC)cccc2[o+]1`, the growth was 93.5% (inactive).

As to `Cc1ccc2c(c1)C(=O)/C(=C/c1cccc(F)c1)S2`, the growth was 88.4% (inactive).

Take `COc1cc(/C=C2\C(=O)Nc3ccccc32)ccc1OCc1ccc(F)cc1`: the growth is 84.7% (inactive).

For `N/C(=N\C(N)=N\c1nc2ccccc2s1)c1ccc(C(F)(F)F)cc1`, the growth was -19.1% (active).

Consider `CN(C)CCNC(=O)c1ccc(-c2nc3ccc4[nH]ncc4c3c3c2COCC3)cc1`, for which the growth is 82.9% (inactive).

As to `O=C(Nc1ccc(N=Cc2c(O)[nH]c3ccccc23)cc1)Nc1nccs1`, the growth is 48.4% (inactive).

With `O=C(Nc1nonc1-c1ccccc1)c1ccc(C(F)(F)F)cc1`, the growth was 91.4% (inactive).

For the compound `COc1cccc(C(=O)Nc2cccc(C#Cc3cccc4[nH]nc(N)c34)c2)c1`, the growth was 56.4% (inactive).

Regarding `Cn1ccnc1C(=O)/C=C/c1ccc(NC(=O)c2ccc(F)cc2)cc1`, the growth was 42.3% (inactive).

For `Nc1nc(-c2cccc([N+](=O)[O-])c2)c(N=Nc2ccccc2)s1`, the growth was 62.2% (inactive).

`Cc1ccc(N2C(=O)/C(=C/C=C/c3ccco3)SC2=S)cc1`: the growth is 84% (inactive).

`COc1cc(OC)c(S(N)(=O)=O)cc1C(=O)/C=C/c1ccc(C)cc1`: the growth was 34.7% (inactive).

For the compound `CN1CCC(n2cc(Nc3ncc4c(=O)n(-c5c(Cl)cccc5Cl)cc(Br)c4n3)cn2)CC1`, the growth is 22.2% (inactive).

As to `C#CC(=O)N(c1ccc(OC)cc1OC)C(C(=O)NCC(=O)OCC)c1cccs1` (stereo not given), the growth is -79.9% (active).

In the case of `COc1ccc(/C=C(/C)c2ccc3ccc(OC)cc3[o+]2)c(O)c1`, the growth is 69.4% (inactive).

Take `Cc1ccc(-c2cc3nc(C(Cl)Cl)nc(C)n3n2)cc1`: the growth is 80.9% (inactive).

On to `Cc1ccc(-c2nnc(SCc3ccc(O)c4ncccc34)n2-c2ccccc2)cc1`, for which the growth was -12.8% (active).

For the compound `CCOc1ccccc1NC1=C(Cl)C(=O)c2nc(C)ccc2C1=O`, the growth is -93% (active).
